We go through five molecules from PubChem BioAssay.

In experiment [1] the test system is Wnt5a (protein binding on small-molecule microarray). Briefly: small molecules binding Wnt5a protein – biophysical, small-molecule microarray, 635/667 nm fluorescence, primary screen (AID 1142).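 Further: fluorescence read at 667 nm with signal to noise per printed feature.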 As to conditions: 635 nm fluorescence, higher = more signal.
Experiment [2] can be described thus: ATP-based viability of Huh7 replicon cells – cell-based, CellTiter-Glo luminescence, basal, 48 h, cytotoxicity control for HCV replication inhibitor project, primary screen (AID 1143).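 Further: Huh7 hepatoma cells carrying a hepatitis C replication reporter with no stimulus; test concentration not given here.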 As to conditions: higher = more signal, called active from +8 up or from −8 down. (In antiviral work, replicon cells carry a viral genome segment that copies itself.)
A short description of experiment [3]: Pseudomonas biofilm growth suppression – PAO1 strain, BacTiter-Glo luminescence, LB-PBS, primary screen (AID 1144). As to conditions: P. aeruginosa PAO1 biofilm, 12 h, higher = more signal.
Experiment [4] is described as follows: basal CRE-LacZ reporter activity in PC12 – cell-based, unstimulated, primary screen (AID 1145). The conditions noted are these: no forskolin, luminescence, 4.5 h, higher = more signal, called active from +8 up or from −8 down.
Experiment [5] can be described thus: forskolin-driven CRE-LacZ activity in PC12 – cell-based, CRE-LacZ reporter, forskolin-stimulated, primary screen (AID 1146).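 Further: PC12 cells with 6xCRE LacZ reporter stimulated by forskolin 10 µM; beta-galactosidase reporter signal reflecting CREB driven transcription.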 The conditions noted are these: luminescence, 4.5 h, higher = more signal, called active from +8 up or from −8 down.
The target of experiment [6] is Streptavidin (Streptomyces avidinii) (UniProt P22629). Kind of experiment: compounds binding control protein streptavidin – biophysical, small-molecule microarray, 635/667 nm fluorescence, artefact control for SMM compound annotation, primary screen (AID 1147).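 Further: signal reflects streptavidin binding to arrayed compounds as a control protein.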 As to conditions: higher = more signal.
Experiment [7] is described as follows: probe aInhba binding on compound microarray – biochemical, small-molecule microarray, 635/667 nm fluorescence, primary screen (AID 1148).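 Further: score merges 667nm spot fluorescence with signal-to-noise for antibody binding to printed compounds.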 The conditions noted are these: higher = more signal.
In experiment [8] the target is Torsin-1A (Homo sapiens) (UniProt O14656). Kind of experiment: TOR1A wild-type binding on microarray – cell lysate, small-molecule microarray, lysate, 635/667 nm, primary screen (AID 1149). As to conditions: COS7 hTOR1A-WT lysate, 635 nm fluorescence, higher = more signal.
For experiment [9] the target is unchanged. Briefly: torsin A mutant lysate binding on microarrays – cell lysate, small-molecule microarray, COS7 lysate, 635/667 nm fluorescence, primary screen (AID 1150).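 Further: score pools 667 nm emission and signal to noise measuring lysate protein binding.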 As to conditions: COS7 hTOR1A mutant lysate, 635 nm fluorescence, higher = more signal.
In experiment [10] the test system is Sonic hedgehog protein (Shh). Kind of experiment: Sonic hedgehog microarray binding compounds – biochemical, small-molecule microarray, 635/667 nm fluorescence, primary screen (AID 1151).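 Further: Shh protein binding to compounds spotted on small-molecule microarray slides; score combines spot fluorescence intensity with signal-to-noise across triplicate slides.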 As to conditions: 635 nm fluorescence, higher = more signal.
The nature of experiment [11]: optical density shifts of acrAB sulA E. coli – strain DRC41, OD650, 48 h, E. coli filamentation inducer project, primary screen (AID 1152).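 Further: E. coli MC1000 strain DRC41 lacking acrAB efflux pump and sulA.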 As to conditions: higher = more signal, called active from +8 up or from −8 down.
Experiment [12] is described as follows: probe aLefty1 binding on compound microarray – biochemical, small-molecule microarray, 635/667 nm fluorescence, primary screen (AID 1153).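 Further: score merges spot fluorescence with signal-to-noise ratio from the scanned slide images.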 As to conditions: higher = more signal.
Experiment [13] is described as follows: plasmodial surface anion channel blockers, osmotic lysis – cell-based, P. falciparum Indochina, OD700, 1 h, primary screen (AID 1154). As to conditions: P. falciparum Indochina infected RBC osmotic lysis, higher = more signal, called active from +8 up or from −8 down.
Experiment [14] is described as follows: plasmodial surface anion channel blockers, osmotic lysis – cell-based, P. falciparum Indochina, OD700, 2 h, primary screen (AID 1155).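 Further: lysis reports solute entry through the parasite surface anion channel PSAC.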 As to conditions: P. falciparum Indochina infected erythrocytes, higher = more signal, called active from +8 up or from −8 down.
A short description of experiment [15]: changes in parasitized red cell lysis, either direction – P. falciparum Indochina, OD700, 3 h, PSAC antagonist project, primary screen (AID 1156). As to conditions: P. falciparum-infected erythrocytes, osmotic lysis, higher = more signal, called active from +8 up or from −8 down.
Experiment [16] is described as follows: plasmodial surface anion channel blockers, osmotic lysis – cell-based, P. falciparum Indochina, OD700, 18 h, primary screen (AID 1157). As to conditions: P. falciparum Indochina infected erythrocytes, osmotic lysis OD700, 18 h; higher = more signal, called active from +8 up or from −8 down.
Experiment [17] is described as follows: S6 kinase pathway phospho-S6 level changes – cell-based, A549, cytoblot, luminescence, serum-stimulated, primary screen (AID 1158).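 Further: serum-stimulated A549 lung adenocarcinoma cells; signal is phosphorylated S6 detected by cytoblot immunostaining with HRP secondary.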 As to conditions: 5 h, higher = more signal.
For experiment [18], the target named is NADPH oxidase 2 (Homo sapiens) (UniProt P04839). Kind of experiment: compounds shifting NOX2 Amplex Red fluorescence – cell-based, HEK293-NOX2, PMA-stimulated, NOX inhibitor project, primary screen (AID 1159). Further: test concentration not given here. As to conditions: 45 min, higher = more signal, called active from +8 up or from −8 down.
In experiment [19] the target is NADPH oxidase 4 (Homo sapiens) (UniProt Q9NPH5). Kind of experiment: compounds shifting NOX4 Amplex Red fluorescence – cell-based, HEK293-NOX4, tetracycline-induced, NOX inhibitor project, primary screen (AID 1160). As to conditions: HEK293-NOX4, Amplex Red H2O2 fluorescence, 45 min; higher = more signal, called active from +8 up or from −8 down.
Experiment [20] addresses NADPH oxidase 5 (Homo sapiens) (UniProt Q96PH1). Kind of experiment: compounds shifting NOX5 Amplex Red fluorescence – cell-based, HEK293-NOX5, NOX inhibitor project, primary screen (AID 1161). The conditions noted are these: HEK293-NOX5, ionomycin, 45 min, higher = more signal.

Calls of active or inactive are those of the source. Unless noted, how the calls were made is not given here.

Sequence of Torsin-1A (Homo sapiens) (O14656 whole entry, looked up): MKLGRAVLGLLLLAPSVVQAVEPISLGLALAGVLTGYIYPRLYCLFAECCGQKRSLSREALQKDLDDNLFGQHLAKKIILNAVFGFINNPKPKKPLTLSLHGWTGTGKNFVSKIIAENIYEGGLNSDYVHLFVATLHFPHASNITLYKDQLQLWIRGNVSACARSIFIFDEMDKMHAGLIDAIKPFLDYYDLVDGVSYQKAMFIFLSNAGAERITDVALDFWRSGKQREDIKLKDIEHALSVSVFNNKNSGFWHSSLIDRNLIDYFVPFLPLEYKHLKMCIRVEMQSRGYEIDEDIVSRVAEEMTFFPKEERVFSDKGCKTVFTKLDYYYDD
Sequence of NADPH oxidase 4 (Homo sapiens) (Q9NPH5 whole entry, looked up): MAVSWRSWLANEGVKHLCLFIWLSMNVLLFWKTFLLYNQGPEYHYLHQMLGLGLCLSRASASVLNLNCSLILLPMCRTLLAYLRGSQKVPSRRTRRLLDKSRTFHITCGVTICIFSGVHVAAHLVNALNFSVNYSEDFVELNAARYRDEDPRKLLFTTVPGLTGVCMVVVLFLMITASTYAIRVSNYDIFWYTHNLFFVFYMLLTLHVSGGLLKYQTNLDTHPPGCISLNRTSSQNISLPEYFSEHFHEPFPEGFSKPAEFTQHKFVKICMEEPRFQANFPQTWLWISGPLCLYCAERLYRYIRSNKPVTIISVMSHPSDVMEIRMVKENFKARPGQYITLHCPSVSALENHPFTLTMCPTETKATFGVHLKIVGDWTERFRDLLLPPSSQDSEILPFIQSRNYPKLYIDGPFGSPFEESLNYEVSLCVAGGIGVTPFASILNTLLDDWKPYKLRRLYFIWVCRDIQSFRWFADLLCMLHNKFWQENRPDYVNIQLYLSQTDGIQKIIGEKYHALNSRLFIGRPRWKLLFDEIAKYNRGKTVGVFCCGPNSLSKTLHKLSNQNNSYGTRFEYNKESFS
Sequence of Streptavidin (Streptomyces avidinii) (P22629 whole entry, looked up): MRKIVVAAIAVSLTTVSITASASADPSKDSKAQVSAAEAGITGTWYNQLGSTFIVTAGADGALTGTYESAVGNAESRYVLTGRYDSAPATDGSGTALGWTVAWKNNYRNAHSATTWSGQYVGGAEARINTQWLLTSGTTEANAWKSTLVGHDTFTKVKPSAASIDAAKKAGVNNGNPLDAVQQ
Sequence of NADPH oxidase 5 (Homo sapiens) (Q96PH1 whole entry, looked up): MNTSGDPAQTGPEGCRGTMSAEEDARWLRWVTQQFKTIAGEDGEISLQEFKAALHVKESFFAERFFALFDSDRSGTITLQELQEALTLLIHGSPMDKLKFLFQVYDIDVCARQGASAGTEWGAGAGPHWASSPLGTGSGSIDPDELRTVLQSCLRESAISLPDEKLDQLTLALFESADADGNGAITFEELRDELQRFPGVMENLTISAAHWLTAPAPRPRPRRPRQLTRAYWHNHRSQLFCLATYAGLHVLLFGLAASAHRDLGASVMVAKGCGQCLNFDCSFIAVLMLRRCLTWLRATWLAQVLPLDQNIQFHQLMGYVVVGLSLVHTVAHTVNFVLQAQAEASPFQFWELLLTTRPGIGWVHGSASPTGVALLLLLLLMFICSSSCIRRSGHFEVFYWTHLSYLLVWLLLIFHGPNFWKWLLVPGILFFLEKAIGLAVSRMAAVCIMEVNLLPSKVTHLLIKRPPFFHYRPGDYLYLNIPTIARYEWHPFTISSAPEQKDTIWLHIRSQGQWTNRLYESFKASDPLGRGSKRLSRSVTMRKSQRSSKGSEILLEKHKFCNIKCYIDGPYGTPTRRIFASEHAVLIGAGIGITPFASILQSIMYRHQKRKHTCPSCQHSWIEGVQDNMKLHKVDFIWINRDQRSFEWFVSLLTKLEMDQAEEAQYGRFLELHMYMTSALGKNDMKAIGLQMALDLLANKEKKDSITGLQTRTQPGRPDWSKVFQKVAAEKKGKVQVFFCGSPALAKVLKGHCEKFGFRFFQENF
Sequence of NADPH oxidase 2 (Homo sapiens) (P04839 whole entry, looked up): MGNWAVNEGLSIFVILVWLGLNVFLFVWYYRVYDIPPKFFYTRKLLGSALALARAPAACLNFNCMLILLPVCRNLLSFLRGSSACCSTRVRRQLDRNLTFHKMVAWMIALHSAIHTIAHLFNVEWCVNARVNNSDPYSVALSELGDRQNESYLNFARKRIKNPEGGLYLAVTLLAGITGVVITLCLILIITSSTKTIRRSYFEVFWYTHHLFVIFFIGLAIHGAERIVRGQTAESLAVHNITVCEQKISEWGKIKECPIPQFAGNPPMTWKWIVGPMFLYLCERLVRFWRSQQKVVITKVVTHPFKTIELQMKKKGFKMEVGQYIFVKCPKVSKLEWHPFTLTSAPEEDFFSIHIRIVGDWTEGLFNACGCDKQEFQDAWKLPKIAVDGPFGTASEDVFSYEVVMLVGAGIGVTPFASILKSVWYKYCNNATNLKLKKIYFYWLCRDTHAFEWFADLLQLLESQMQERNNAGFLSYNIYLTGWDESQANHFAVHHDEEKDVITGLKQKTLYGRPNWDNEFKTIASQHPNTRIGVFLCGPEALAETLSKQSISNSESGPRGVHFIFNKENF

As to `COc1ccc(OC[C@H]2Cc3c(-c4ccccc4)nc4c(c3CO2)CN(CCOc2ccccc2)CC4)cc1`, the composite z-score was found to be 0.133 in experiment [1]; 0.633 in experiment [6]; 0.109 in experiment [7]; 0.086 in the experiment with Torsin-1A (Homo sapiens) [8]; 0.534 with Torsin-1A (Homo sapiens) [9]; 1.37 in experiment [10]. In addition, the composite z-score in experiment [12] is -0.0141. The z-score in experiment [2] was -3.41 (inactive); in experiment [3], -1.27 (inactive); in experiment [4] it was 5.99 (inactive); in experiment [5], -1.02 (inactive); in experiment [11] it was 0.481 (inactive); in experiment [13], 15.4 (active). Besides, the z-score is 0.946 (inactive) in [14]; 0.661 (inactive) in experiment [15]; -0.718 (inactive) in experiment [16]; 1.76 in experiment [17]; -0.0596 (inactive) in experiment [18]; -1.68 (inactive) in [19]. Besides, the z-score in experiment [20] was -1.04.

Regarding `CC(=O)OC[C@H]1O[C@H](CC=NOC[C@@H](C)[C@H](OCc2ccccc2)C(C)C)C=C[C@@H]1OC(C)=O`, the composite z-score in experiment [1] is -0.0373; in experiment [6], -0.0152; in [7], -0.0504; with Torsin-1A (Homo sapiens) [8], -0.0387; in the experiment with Torsin-1A (Homo sapiens) [9] it was 0.0881; in experiment [10], 0.583. In [12], this molecule registered a composite z-score of -0.101. In addition, the z-score was -0.23 (inactive) in [2]; -0.369 (inactive) in [3]; 2.04 (inactive) in experiment [4]; 0.494 (inactive) in experiment [5]; -0.0083 (inactive) in experiment [11]; 1.25 (inactive) in [13]. Also, the z-score in [14] was 0.766 (inactive); in experiment [15], 0.712 (inactive); in experiment [16], 0.343 (inactive); in [17] it was -0.0212; in [18], -0.401 (inactive); in experiment [19], -0.344 (inactive). The z-score in experiment [20] was -2.35.

`COc1ccc(COC(=O)NN=C2C[C@@H](O)[C@@H](O)[C@@H]3[C@@H]4C(=O)N(Cc5ccc6c(c5)OCO6)C(=O)[C@@H]4CC[C@@H]23)cc1`: the composite z-score in experiment [1] was 0.0183; in experiment [6], 1.09; in experiment [7] it was 0.0028; in the experiment with Torsin-1A (Homo sapiens) [8], -1.15; with Torsin-1A (Homo sapiens) [9], -0.686; in experiment [10], -1.07. For the same molecule, the composite z-score in experiment [12] came out at 1.15. Besides, the z-score in experiment [2] is -0.797 (inactive); in experiment [3], 0.786 (inactive); in experiment [4], 1.61 (inactive); in experiment [5], -0.41 (inactive); in experiment [11], 0.306 (inactive); in experiment [13], 11.8 (active). The z-score is 0.801 (inactive) in experiment [14]; 0.819 (inactive) in experiment [15]; -1.17 (inactive) in experiment [16]; 1.27 in experiment [17]; -0.377 (inactive) in experiment [18]; 0.343 (inactive) in [19]. The z-score in [20] worked out at 0.964.

With `COc1ccccc1CN1C(=O)c2ccccc2[C@@H](C(=O)NCC(F)(F)F)[C@@H]1c1ccc(CO)cc1`, the composite z-score in [1] is 0.324; in experiment [6], 0.299; in [7] it was 0.16; in the experiment with Torsin-1A (Homo sapiens) [8], 0.156; with Torsin-1A (Homo sapiens) [9], 0.336; in experiment [10], 1.92. In [12], the composite z-score is -0.242. The z-score is -1.92 (inactive) in experiment [2]; -1.6 (inactive) in [3]; 0.504 (inactive) in experiment [4]; -1.28 (inactive) in experiment [5]; 1.22 (inactive) in [11]; 2.54 (inactive) in experiment [13]. The z-score in experiment [14] is 0.346 (inactive); in experiment [15], -0.114 (inactive); in experiment [16], 0.547 (inactive); in [17], -0.189; in [18], 0.629 (inactive); in experiment [19], 0.732 (inactive). The z-score in experiment [20] is -0.0947.

As for `COC(=O)[C@@H]1N=C(c2ccc(OCCCO)cc2)O[C@@H]1c1ccccc1N=[N+]=[N-]`, the composite z-score in experiment [1] is 0.122; in experiment [6] it was 0.937; in [7], 0.168; with Torsin-1A (Homo sapiens) [8], 0.131; in the experiment with Torsin-1A (Homo sapiens) [9], 0.51; in experiment [10], -0.0259. The molecule also came in with a composite z-score in [12] of 0.309. Besides, the z-score in experiment [2] is -2.72 (inactive); in experiment [3], -0.943 (inactive); in [4], 1.7 (inactive); in experiment [5] it was -0.826 (inactive); in experiment [11], 0.666 (inactive); in [13] it was 29.3 (active). Also, the z-score in experiment [14] was 25.8 (active); in experiment [15], 1.88 (inactive); in [16] it was 5.77 (inactive); in experiment [17], 1.24; in [18] it was -1.24 (inactive); in experiment [19], -0.0584 (inactive). Also, the z-score in experiment [20] is -2.26.
